Common to all, as to conditions: inducer concentration 5 mM; 6 h; Cupriavidus necator H16; minimal medium + 0.4% gluconate
The test system of assay [1] is AcoR/P_H16_RS19445 acetoin biosensor (pEH052). The experiment in a line: relative induction of RFP reporter vs primary effector; higher = stronger activation. How it is done: (§1)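 Orthogonality screen of 21 primary inducers against 21 transcription factor/inducible promoter–mRFP biosensors in C. necator H16 in minimal medium, robotic 96-well format, 5 mM inducer, 30 °C. OD-normalised RFP fluorescence was read 6 h later and expressed as relative induction (%) = 100 × (FL compound − FL uninduced)/(FL primary inducer − FL uninduced); mean of n=4. Cognate pairs (100% by definition) omitted.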

The subject of assay [2] is AraC/P_araBAD L-arabinose biosensor (pEH176). The assay is described as above. How it is done:
as §1

The subject of assay [3] is BadR/P_H16_RS27200 cyclohexanecarboxylate biosensor (pEH159). The assay is described as above. The protocol:
as §1

Assay [4] relates to BenM/P_H16_RS09790 benzoate biosensor (pEH148). The description is as above. How it is done: as §1
In assay [5] the test system is FdsR/P_H16_RS03165 formate biosensor (pEH134). The assay is described as above. How it is done:
as §1

Assay [6] concerns GabR/P_H16_RS23655 GABA biosensor (pEH256). The assay is described as above. How it is done:
as §1

Assay [7] relates to HpdA/P_H16_RS24175 L-tyrosine biosensor (pEH158). Described as above. How it is done:
as §1

The test system of assay [8] is NahR/P_H16_RS08125 salicylate biosensor (pEH042). The assay is described as above. The protocol:
as §1

Assay [9] concerns OapR/P_H16_RS01330 beta-alanine biosensor (pEH147). Described as above. The protocol:
as §1

The subject of assay [10] is PcaQ/P_H16_RS30145 3,4-dihydroxybenzoate biosensor (pEH161). Described as above. The protocol:
as §1

Assay [11] relates to PhgR/P_H16_RS05530 phenylglyoxylate biosensor (pEH155). The description is as above. The protocol: as §1
Assay [12] relates to SauR/P_H16_RS13695 sulfonatoacetate biosensor (pEH157). Described as above. How it is done: as §1
The subject of assay [13] is XdhR/P_H16_RS05055 xanthine biosensor (pEH154). The description is as above. The protocol:
as §1

In assay [14] the test system is heterologous L-rhamnose-inducible system. The assay is described as above. The protocol: as §1
Assay [15] concerns heterologous acrylate-inducible system. The description is as above. How it is done:
as §1

Assay [16] concerns heterologous cumate-inducible system. The description is as above. The protocol:
as §1

The test system of assay [17] is heterologous itaconate-inducible system. The description is as above. How it is done:
as §1

Assay [18] relates to AcoR/P_H16_RS19445 acetoin biosensor (pEH052). The experiment in a line: relative induction of RFP reporter vs primary effector (background-corrected); higher = stronger activation of the biosensor. The protocol: (§2)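 C. necator H16 strains, each carrying one of 21 transcription factor/inducible promoter–mRFP biosensor plasmids, were grown in minimal medium in 96-well plates (robotic platform). Each was exposed to 46 structurally or metabolically related compounds at 5 mM at 30 °C. OD-normalised RFP fluorescence was read 6 h later and expressed as relative induction (%) = 100 × (FL compound − FL uninduced)/(FL primary inducer − FL uninduced); mean of n=4.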

For assay [19], the system named is AraC/P_araBAD L-arabinose biosensor (pEH176). The assay is described as above. The protocol: as §2
Assay [20] concerns BenM/P_H16_RS09790 benzoate biosensor (pEH148). Described as above. How it is done:
as §2

For assay [21], the system named is FdsR/P_H16_RS03165 formate biosensor (pEH134). The assay is described as above. How it is done:
as §2

Assay [22] concerns GabR/P_H16_RS23655 GABA biosensor (pEH256). Described as above. The protocol: as §2
The test system of assay [23] is HpdR/P_H16_RS18295 3-hydroxypropanoate biosensor (pEH010). Described as above. How it is done: as §2
The test system of assay [24] is KynR/P_H16_RS14030 L-kynurenine biosensor (pEH136). The description is as above. The protocol:
as §2

The subject of assay [25] is NahR/P_H16_RS08125 salicylate biosensor (pEH042). Described as above. The protocol:
as §2

In assay [26] the test system is OapR/P_H16_RS01330 beta-alanine biosensor (pEH147). Described as above. How it is done: as §2
For assay [27], the system named is PcaQ/P_H16_RS30145 3,4-dihydroxybenzoate biosensor (pEH161). Described as above. How it is done:
as §2

Assay [28] relates to PhgR/P_H16_RS05530 phenylglyoxylate biosensor (pEH155). Described as above. The protocol:
as §2

For assay [29], the system named is PhhR/P_H16_RS18365 L-phenylalanine biosensor (pEH137). The assay is described as above. The protocol: as §2
In assay [30] the test system is SauR/P_H16_RS13695 sulfonatoacetate biosensor (pEH157). The assay is described as above. How it is done: as §2
Assay [31] concerns TtdR/P_H16_RS10665 tartrate biosensor (pEH083). The description is as above. The protocol: as §2
Assay [32] relates to XdhR/P_H16_RS05055 xanthine biosensor (pEH154). The assay is described as above. How it is done: as §2
Assay [33] has as its system heterologous inducible system pEH002 (rhamnose/acrylate/cumate/itaconate set). Described as above. The protocol:
as §2

Assay [34] deals with heterologous inducible system pEH020 (rhamnose/acrylate/cumate/itaconate set). Described as above. How it is done:
as §2

The test system of assay [35] is heterologous inducible system pEH040 (rhamnose/acrylate/cumate/itaconate set). The description is as above. The protocol: as §2
In assay [36] the test system is heterologous inducible system pEH086 (rhamnose/acrylate/cumate/itaconate set). The assay is described as above. The protocol:
as §2

Assay [37] concerns TtdR/P_H16_RS10665 tartrate biosensor (pEH083). The experiment in a line: relative induction of RFP reporter vs primary effector; higher = stronger activation. How it is done:
as §1
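Throughout, for relative induction of RFP reporter vs primary effector (background-corrected): RFP excited at 585 nm with emission read at 620 nm, culture medium blanks subtracted from fluorescence and absorbance prior to normalisation.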

For `O=C(O)C(O)C(O)C(=O)O` (configuration not stated) [tartrate], the “relative induction of RFP reporter” value in [1] is 0.491%; in assay [2], -0.00769%; in assay [3] it was -0.687%; in [4], 0.00705%; in [5], -1.89%; in [6], 0.312%. Further, the “relative induction of RFP reporter” value in assay [7] is -0.0207%; in assay [8] it was 0.0221%; in assay [9], -0.132%; in assay [10] it was 0.0285%; in assay [11] it was -0.242%; in [12] it was 0.033%. The “relative induction of RFP reporter” value is -0.458% in [13]; 0.0177% in [14]; -0.36% in assay [15]; -0.8% in assay [16]; 0.359% in [17].
For `CCCC(=O)O` [butyric acid], the “relative induction of RFP reporter” value was -2.08% in assay [18]; -0.0107% in [19]; -0.0464% in assay [20]; -1.59% in assay [21]; -2.45% in assay [22]; -0.186% in assay [23]. Also, the “relative induction of RFP reporter” value in [24] is -0.35%; in assay [25], -0.000826%; in [26], -0.94%; in assay [27] it was 0.636%; in assay [28], -0.41%; in assay [29] it was -0.461%. The “relative induction of RFP reporter” value in assay [30] is 0.0337%; in assay [31], -0.384%; in assay [32], -0.758%; in assay [33], -0.00916%; in assay [34] it was -1.33%; in assay [35], -0.981%. The “relative induction of RFP reporter” value in [36] is -0.0776%.
Take `N[C@@H](Cc1ccccc1)C(=O)O` [L-phenylalanine]: the “relative induction of RFP reporter” value in assay [1] is -1.77%; in [2], -0.0146%; in [3], -0.263%; in assay [4] it was -0.0737%; in assay [5] it was -4.81%; in assay [6] it was -2.3%. Besides, the “relative induction of RFP reporter” value in assay [7] is 57.7%; in [8] it was 0.00484%; in [9], -1.24%; in assay [10] it was -0.267%; in [11], -0.485%; in assay [12], -0.0265%. The “relative induction of RFP reporter” value in assay [37] was 0.153%; in assay [13], -1.38%; in assay [14] it was 0.00514%; in assay [15] it was -1.94%; in assay [16], -2.37%; in [17], -0.26%.
As to `O=CC(=O)O` [glyoxylate], the “relative induction of RFP reporter” value is -0.798% in assay [18]; 0.00961% in assay [19]; -0.0259% in assay [20]; -3.09% in assay [21]; -0.762% in assay [22]; -0.292% in assay [23]. Also, the “relative induction of RFP reporter” value in assay [24] is -0.15%; in assay [25], 0.0197%; in [26], 0.146%; in [27], 0.0806%; in assay [29], 0.0787%; in [30], -0.00107%. Also, the “relative induction of RFP reporter” value is 0.296% in assay [31]; -0.199% in [32]; 0.0215% in [33]; -0.333% in [34]; -0.263% in assay [35]; 0.035% in assay [36].
